From the supplement of paper PMC7595190

Test system: MV4-11
Experiment: CellTox Green cytotoxicity fluorescence relative to DMSO vehicle (fold of vehicle RFU); higher = more cell death (loss of membrane integrity), active = 2 or more
Experimental: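 Paediatric AML cell lines (MV4-11, CMK, Kasumi-1; 4x10^4 cells/well, 96-well) treated with single compounds from the Selleckchem apoptosis library at 0.01, 0.1 and 1 µM. Cytotoxicity was read with CellTox Green (RFU, Ex 485/Em 520) at 24, 48 and 72 h and normalised to the 0.1% DMSO vehicle. Normalised RFU >= 2 was taken as a successful, cell-killing treatment.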

Measured: CellTox Green cytotoxicity fluorescence

O=c1[nH]c2ccccc2n1C1CCN(Cc2ccc(-c3[nH]c4cc5ncnc5cc4nc3-c3ccccc3)cc2)CC1
inactive: 0.01 µM, 24 h 1 | 0.01 µM, 48 h 0.995 | 0.01 µM, 72 h 0.956 | 0.1 µM, 24 h 1 | 0.1 µM, 48 h 0.999 | 0.1 µM, 72 h 0.993 | 1 µM, 24 h 1.04 | 1 µM, 48 h 1.1 | 1 µM, 72 h 1.21

COc1ccc2c(c1)/C(=C/c1cnc[nH]1)C(=O)N2
inactive: 0.01 µM, 24 h 0.929 | 0.01 µM, 48 h 0.92 | 0.01 µM, 72 h 0.921 | 0.1 µM, 24 h 0.92 | 0.1 µM, 48 h 0.94 | 0.1 µM, 72 h 0.941 | 1 µM, 24 h 0.987 | 1 µM, 48 h 1.03 | 1 µM, 72 h 1.05

Cc1cc2c(C(C)C)c(O)c(O)c(C=O)c2c(O)c1-c1c(C)cc2c(C(C)C)c(O)c(O)c(C=O)c2c1O
inactive: 0.01 µM, 24 h 0.979 | 0.01 µM, 48 h 1 | 0.01 µM, 72 h 1 | 0.1 µM, 24 h 1 | 0.1 µM, 48 h 1 | 0.1 µM, 72 h 0.993 | 1 µM, 24 h 0.973 | 1 µM, 48 h 0.959 | 1 µM, 72 h 1.02

CC1=C(O)C(=O)C=C2C1=CC=C1[C@@]2(C)CC[C@@]2(C)[C@@H]3C[C@](C)(C(=O)O)CC[C@]3(C)CC[C@]12C [Celastrol]
inactive: 0.01 µM, 24 h 0.931 | 0.01 µM, 48 h 0.955 | 0.01 µM, 72 h 0.964 | 0.1 µM, 24 h 0.966 | 0.1 µM, 48 h 0.976 | 0.1 µM, 72 h 1.01 | 1 µM, 24 h 1.29 | 1 µM, 48 h 1.96
active: 1 µM, 72 h 2.21
